Screening data from PubChem.
ALOX12 inh: blocks human arachidonate 12S-lipoxygenase; purified 12hLO, xylenol orange hydroperoxide absorbance; Potency, µM (top dose mostly 108 µM), for the others: top-dose activity change, negative = inhibition, usual class: inhibitors; actives 1.1% (n = 580,000); AID 1671190; further: on the % scale 0 is the no-effect control and ±100 the full control effect
Target sequence (P18054 whole entry, looked up): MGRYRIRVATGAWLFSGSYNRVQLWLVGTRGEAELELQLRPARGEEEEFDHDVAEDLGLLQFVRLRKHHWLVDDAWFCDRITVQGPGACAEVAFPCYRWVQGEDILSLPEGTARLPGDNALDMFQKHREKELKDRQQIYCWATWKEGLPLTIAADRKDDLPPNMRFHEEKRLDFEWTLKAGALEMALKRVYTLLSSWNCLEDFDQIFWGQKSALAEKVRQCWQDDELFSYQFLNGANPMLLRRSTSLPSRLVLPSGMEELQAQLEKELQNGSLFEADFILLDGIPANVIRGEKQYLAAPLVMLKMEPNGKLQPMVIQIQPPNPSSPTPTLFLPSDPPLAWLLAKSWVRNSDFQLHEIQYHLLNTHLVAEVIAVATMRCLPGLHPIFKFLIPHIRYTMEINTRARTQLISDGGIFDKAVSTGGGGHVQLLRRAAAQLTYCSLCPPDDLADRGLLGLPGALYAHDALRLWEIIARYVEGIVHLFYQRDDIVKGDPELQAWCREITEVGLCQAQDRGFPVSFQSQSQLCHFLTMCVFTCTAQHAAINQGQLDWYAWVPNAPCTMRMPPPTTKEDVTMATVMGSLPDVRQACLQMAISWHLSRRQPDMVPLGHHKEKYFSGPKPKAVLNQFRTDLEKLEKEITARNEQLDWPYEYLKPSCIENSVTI
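Hydroperoxide product was detected by ferrous iron/xylenol orange as the 573 to 405 nm absorbance ratio. Arachidonic acid at 40 uM (final) was turned over for 30 min at room temperature by 150 nM human 12hLO, pH 7.0 Hepes buffer, after 15 min compound preincubation.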
KB-3-1 cytotox: KB-3-1 parental cell cytotoxicity; KB-3-1 viability, CellTiter-Glo ATP luminescence, 72 h; Potency, µM (top dose mostly 46.1 µM), actives largely listed as cytotoxic; actives 1.4% (n = 400,000); further: on the % scale 0 is the no-effect control and ±100 the full control effect; nearly all actives have a fitted effect of over 60% in size
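Using CellTiter-Glo luminescence, growth of non-resistant KB-3-1 adenocarcinoma cells is assessed 72 h after pin-tool compound addition at 37 °C. Normalized responses across the concentration series yield fitted curves.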
KB-V1 cytotox: KB-V1 MDR subline cytotoxicity. KB-V1 MDR cells viability, CellTiter-Glo, 72 h. Potency, µM (doses to about 46.1 µM), most hits filed as cytotoxic. actives 3.4% (n = 400,000). AID 1347076; further: on the % scale 0 is the no-effect control and ±100 the full control effect; nearly all actives have a fitted effect of over 60% in size
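KB-V1 cells (P-gp-expressing MDR subline of KB-3-1) in phenol-red-free DMEM with 10% FBS were exposed to library compounds over a concentration series for 72 h at 37 degrees C. Viability read by CellTiter-Glo luminescence; concentration-effect curves fitted after normalization.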
PINK1 modulator: changes PINK1 expression | Potency, µM (highest dose often 76.6 µM), without a hit: at the top dose activation (PINK1 increase), actives largely listed as activators | actives 0.2% (n = 410,000) | PINK1 immunofluorescence, high-content cytometry, 24 h; active means well fitted activation curve with a large enough effect; inconclusive means small, poorly fitted or top-dose-only effect; cell line not stated here; further: % of control where 0% means no effect; nearly all actives have a fitted effect of over 65% in size
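Cells are seeded, rested 12 hours, then given compound at five concentrations or DMSO for 24 hours. After fixation, blocking and antibody staining, PINK1 amount and mitochondrial localization are scored; CCCP serves as control.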
MCF10A rerep: DNA re-replication induction in MCF 10a cells; MCF 10A DNA re-replication, Hoechst nuclear intensity, 48 h; Potency, µM (top dose mostly 46.1 µM), for inactives: top-dose activity, positive = re-replication, hits mostly activators; actives 2.9% (n = 350,000); AID 624296; further: % of control where 0% means no effect; nearly all actives have a fitted effect of over 50% in size
SW480 rerep: induces DNA re-replication in SW480 colon adenocarcinoma cells. SW480 DNA re-replication, Hoechst DNA content imaging, 48 h. actives 1.8% (n = 340,000). Potency, µM (top dose mostly 46.1 µM), inactives show at the highest dose re-replication activation, most hits filed as activators; further: % of control where 0% means no effect; nearly all actives have a fitted effect of over 55% in size
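SW480 cells exposed to compounds for 48 hr at 37 C, 5% CO2, then Hoechst-stained 40 min. Nuclear DNA content imaged by fluorescence scanning (405 nm excitation, 500-530 nm emission); re-replication scored as increased high-intensity nuclei.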
The depositor's hits bear a star; i = inactive; u = inconclusive; x = no result shown; [ ] = remark or other dose. Only some compounds are listed: those with a hit (about 5.8% of all), similar ones and a draw of the others. Unless noted, the call rests on the fitted dose curve; in most records, active means well fitted curve in the direction sought with a large enough effect; inconclusive means small, poorly fitted or top-dose-only effect, or another doubt; inactive means no such curve, though single readings can be large; an effect the other way counts as inactive or inconclusive. Potency means the concentration at half of the fitted maximal effect.

SMILES	ALOX12 inh	KB-3-1 cytotox	KB-V1 cytotox	PINK1 modulator	MCF10A rerep	SW480 rerep
CN1CCN(C(=O)c2ccccc2Nc2ccc(SC(F)F)cc2)CC1	u	i	i	-0.3%	1.4%	-4.1%
Cc1ccc(S(=O)(=O)N(C)CC(=O)N(CC(C)C)C2CCS(=O)(=O)C2)cc1 (stereo unspecified)	-18.9%	i	i	1.5%	4.1%	4.11µM*
O=C(Nc1c(F)c(F)c(F)c(F)c1F)NC1CCCCC1	0.0%	i	16.4µM*	-1.2%[38.3 µM]	2.0%	3.8%
CCN(C(=O)c1cc2c(s1)-c1ccccc1SC2)c1ccccc1C	-7.9%	x	x	x	x	x
CCCNC(=O)C(=O)Nc1ccc2c(c1)N(S(=O)(=O)c1cccs1)CCC2	-3.2%	u	u	3.8%	14.6µM*	18.4µM*
COc1cccc(/C=C(/C(=O)c2ccccc2)c2nc3ccccc3s2)c1	-31.7%	x	x	x	x	x
COc1ccc(Cl)cc1C(Nc1cccnc1)c1ccc2cccnc2c1O (stereo unspecified)	u	u	u	7.4%	u	7.31µM*
COc1cccc(-c2nccc3c(=O)cc(N4CCOCC4)oc23)c1	44.7µM*	x	x	x	x	x
CCCC(=O)NC(c1ccc(OC)cc1)c1ccc2cccnc2c1O (stereo unspecified)	-16.9%	u	7.31µM*	0.1%	u	-5.9%
Cc1nn(C)c(C)c1NC(=O)CSc1nnc(C)n1-c1ccccc1	12.7%	i	i	4.3%[38.3 µM]	-0.3%	-4.3%
CC1(C)CC(N2CCOCC2)=CC(=[N+]2CCOCC2)C1	u	i	i	-0.9%	-34.7%	5.6%
CCOc1ccccc1C(=O)NC1CCN(Cc2nnnn2C2CCCC2)CC1	-8.3%	i	9.2µM*	4.6%[38.3 µM]	20.5%	-1.0%
Cc1ccc2[nH]c3c(c2c1)CCNC3=O	0.0%	u	5.8µM*	-0.1%	0.1%	-12.6%
Cc1c(/C=N\NC(=O)C2COc3ccccc3O2)c2ccccc2n1C (stereo unspecified)	16.6%	u	u	1.0%	u	x
CC1=C(C(=O)Nc2ccccc2)C(c2ccc(C(C)(C)C)cc2)NC(=S)N1 (stereo unspecified)	39.8µM*	x	x	x	x	x
Cc1ccc(C(OCC(C)(C)C[N+](C)(C)C)c2ccccc2)cc1 (stereo unspecified)	44.7µM*	i	i	0.9%	7.4%	-5.5%
CN(C)CCCN(C(=O)c1cc2cc([N+](=O)[O-])ccc2s1)c1nc2cc3c(cc2s1)OCCO3	-3.2%	u	18.4µM*	-3.3%	u	10.3µM*
C/C(=N\NC(=O)c1c([N+](=O)[O-])c(C)nn1C)c1ccc(NC(=O)C2CCCC2)cc1	1.9%	0.461µM*	6.51µM*	5.1%	0.411µM*	5.8µM*
O=C(NCC1CCCO1)c1ccc(CSc2nc3cccnc3n2Cc2ccc(F)cc2)cc1 (stereo unspecified)	-9.0%	x	x	x	x	x
O=C(O)c1cc(O)c2c(c1)[C@H]([C@H]1c3cc(C(=O)O)cc(O)c3C(=O)c3c(O[C@@H]4O[C@H](CO)[C@@H](O)[C@H](O)[C@H]4O)cccc31)c1cccc(OC3O[C@H](CO)[C@@H](O)[C@H](O)[C@H]3O)c1C2=O (stereo partly specified)	u	i	i	1.3%	-38.8%	-8.9%
N#Cc1sc2nc(-c3cccs3)cc(-c3ccc(F)cc3)c2c1N	-18.2%	i	i	u	u	u
CCS(=O)(=O)c1ncc(Cl)c(C(=O)Nc2ccc(S(=O)(=O)N3CCCC(C)C3)cc2)n1 (stereo unspecified)	-6.5%	3.66µM*	5.8µM*	-1.2%	2.59µM*	7.31µM*
CC1CC1CNC(=O)c1nccnc1N (stereo unspecified)	-16.4%	x	x	x	x	x
COc1ccc(/C(N)=N/OC(=O)Cc2ccc(C)cc2)cc1OC	-7.9%	i	i	1.5%	u	2.91µM*
COc1ccc(C(C)NC(=O)NCc2ccn[nH]2)cc1OC (stereo unspecified)	16.6%	x	x	x	x	x
COc1ccc(CNC(C)=O)cc1	22.8%	x	x	x	x	x
CCC(c1nnnn1C(C)(C)C)N1CCN(C2CCCC2)CC1 (stereo unspecified)	16.5%	i	i	-0.5%	-15.8%	1.1%
COc1ccccc1CCNC(=O)Cc1c(C)c2ccc(OC)c(C)c2oc1=O	1.7%	x	x	x	x	x
